S-ASM inh = Inhibitors of Secretory Acid Sphingomyelinase (S-ASM): qHTS. Sphingomyelin phosphodiesterase (Homo sapiens), P17405. AID 504937, 2011. placental ASM, HMU-PC fluorogenic substrate, 60 min. 340,000 compounds, 0.006% hits. Potency, µM (titrated, usually from 57.5 µM), without a hit: at the top dose activity change, negative = inhibition, hits mostly inhibitors; also: potency is read from the fitted curve at half-maximal effect
Target sequence (P17405 47-631 limits assumed): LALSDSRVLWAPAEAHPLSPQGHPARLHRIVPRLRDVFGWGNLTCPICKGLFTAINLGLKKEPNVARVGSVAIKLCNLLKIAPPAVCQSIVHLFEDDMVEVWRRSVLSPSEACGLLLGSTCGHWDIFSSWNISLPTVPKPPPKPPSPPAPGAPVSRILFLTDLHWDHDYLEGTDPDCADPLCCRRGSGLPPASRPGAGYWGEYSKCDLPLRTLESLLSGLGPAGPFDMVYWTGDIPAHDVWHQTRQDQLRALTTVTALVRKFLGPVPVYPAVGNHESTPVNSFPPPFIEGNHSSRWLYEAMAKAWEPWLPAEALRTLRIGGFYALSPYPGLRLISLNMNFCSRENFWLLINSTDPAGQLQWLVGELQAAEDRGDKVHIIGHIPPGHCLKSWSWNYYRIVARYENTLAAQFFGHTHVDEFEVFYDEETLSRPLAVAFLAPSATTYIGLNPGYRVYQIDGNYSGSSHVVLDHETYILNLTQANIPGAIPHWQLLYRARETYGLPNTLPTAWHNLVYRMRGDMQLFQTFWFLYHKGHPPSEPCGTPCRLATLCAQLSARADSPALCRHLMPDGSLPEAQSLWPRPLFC
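Human placenta-derived ASM preincubated with compound 10 min at room temperature, then reacted with 9 uM (final) fluorogenic HMU-PC substrate for 60 min at 37 C. Stop solution raises pH to 10; fluorescence read at Ex 386/Em 447 nm.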
IL1B secr inh = qHTS for Inhibitors of Inflammasome Signaling: IL-1-beta AlphaLISA Primary Screen | THP-1 LPS/ATP IL-1B secretion, AlphaLISA, 16 h; hits give low values | activity change, % at 57.5 µM | 360,000 compounds, 4.7% hits; in the data active = activity change below about -50%; inconclusive = mostly about -30% to -49%; also: % is scaled to controls: 0 for no effect and ±100 for the full control effect
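THP-1 cells pretreated 1 hr with compounds (up to 57.5 uM final), then stimulated with LPS (250 ng/mL final) plus ATP (1.25 mM final); secreted IL-1B measured by AlphaLISA after 16 hr, decreased signal indicating inhibition.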
TGFb inhibitor = qHTS for Inhibitors of TGF-b; HepG2 CAGA-GFP TGF-b/SMAD3 reporter, GFP fluorescence, 18 h; TGF-beta stimulated, 500 pg/mL final; Potency, µM (titrated, usually from 46.1 µM), for the others: at the highest dose activity, negative = inhibition, actives largely listed as inhibitors; 410,000 compounds, 1.2% hits; AID 588855, 2011; also: potency is read from the fitted curve at half-maximal effect; % is scaled to controls: 0 for no effect and ±100 for the full control effect; nearly all actives have a fitted effect of over 65% in size
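Inhibition was scored as loss of TGF-beta-induced (500 pg/mL final, 18 hours, 37 degrees C) GFP in HEPG2 cells carrying a CAGA-GFP reporter, in DMEM with 1% FBS. Well GFP was summed per cell; Activity was normalised to unstimulated and stimulated DMSO wells, then concentration-response fitting.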
HepG2 tox = qHTS for Inhibitors of TGF-b: Cytotox Counterscreen; 410,000 compounds, 0.76% hits; HepG2 CAGA-GFP viability, ATP luminescence, 18 h; AID 588856, 2011; Potency, µM (highest dose often 46.1 µM), for the others: at the highest dose activity change, negative = cytotoxicity, most hits filed as cytotoxic; also: potency is read from the fitted curve at half-maximal effect
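CellTiter-Glo luminescence gave cytotoxicity after 18 hours at 37 degrees C. The cells were HepG2 CAGA-GFP in 1% FBS DMEM, stimulated with 500 pg/mL TGF-beta after compound addition. %Activity was normalised to no-cell wells (complete cell-killing) and DMSO (no toxicity), and curves were fitted and classified.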
TDP1 cell CPT = qHTS for Inhibitors of human tyrosyl-DNA phosphodiesterase 1 (TDP1): qHTS in cells in presence of CPT | chicken DT40 Tdp1-/-;hTDP1 cells + 20 nM CPT, ATP luminescence, 48 h | Potency, µM (highest dose often 46.2 µM), for the others: at the highest dose activity change, negative = growth inhibition, most hits filed as inhibitors | 420,000 compounds, 12% hits | AID 686979, 2013; also: potency is read from the fitted curve at half-maximal effect; % is scaled to controls: 0 for no effect and ±100 for the full control effect; nearly all actives have a fitted effect of over 55% in size
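Chicken DT40 Tdp1-/- cells complemented with human TDP1, 400 cells/well, exposed to compounds plus 20 nM camptothecin for at least 48 h at 37 C; viability read as ATP content by CellTiter-Glo luminescence.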
DT40 TDP1 no CPT = qHTS for Inhibitors of human tyrosyl-DNA phosphodiesterase 1 (TDP1): qHTS in cells in absence of CPT. Potency, µM (highest dose often 46.2 µM), inactives show at the highest dose activity change, negative = growth inhibition, most hits filed as inhibitors. 420,000 compounds, 15% hits. DT40 Tdp1-/- hTDP1 cells, no CPT, ATP luminescence, 48 h. AID 686978, 2013; also: potency is read from the fitted curve at half-maximal effect; % is scaled to controls: 0 for no effect and ±100 for the full control effect; nearly all actives have a fitted effect of over 55% in size
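Chicken DT40 Tdp1-/- cells complemented with human TDP1, screened without camptothecin (DMSO vehicle only), 400 cells/well. Compounds pin-transferred, cells incubated at 37 °C for at least 48 hr. Growth read as ATP-dependent luminescence (CellTiter-Glo, 30 min at RT).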
Numbers without * were called inactive; i = inactive; ? = inconclusive; / = not tested or not shown; ! = repeats disagree. Rows were chosen to be rich in hits. Some 19% of all compounds tested hit in one or more screens of this group. Unless noted, calls follow the shape of the dose curve; as a rule, active = well fitted curve in the direction sought with a large enough effect; inconclusive = small, poorly fitted or top-dose-only effect, or another doubt; inactive = no such curve, though single readings can be large; an effect the other way counts as inactive or inconclusive.

SMILES | S-ASM inh | IL1B secr inh | TGFb inhibitor | HepG2 tox | TDP1 cell CPT | DT40 TDP1 no CPT
O=C1NC[C@H](CCCCN2CCN(CC3CCCCC3)C(=O)C2=O)N(Cc2ccccc2)C1=O | / | 0 | / | / | -1% | -21%
CC(=O)N1CCN(S(=O)(=O)c2cccc(C(=O)OCN3C(=O)c4ccccc4C3=O)c2)CC1 | -2% | -5 | 1% | 11% | -22% | -23%
Cc1ccccc1NC(=O)CSc1cn(CC(=O)N2CCCC2)c2ccccc12 | / | / | -11% | 3% | ? | ?
Cc1ccccc1OCC(=O)Nc1ccccc1C(=O)OCc1cc(=O)n2ccsc2n1 | / | / | 22% | 12% | -10% | -19%
CCOC(=O)C1CCN(c2c(C(=O)c3ccc(OCC)cc3)cnc3ccc(OC)cc23)CC1 | / | / | 8.9µM* | -32% | 23µM* | 21µM*
O=C(c1ccc(Cl)c(S(=O)(=O)N2CCOCC2)c1)N1CCN(c2ccccc2F)CC1 | / | -5 | -1% | -15% | ? | ?
Cc1ccc(C(=O)Nc2nc(-c3ccc([N+](=O)[O-])cc3)cs2)o1 | -1% | -8 | ? | -10% | 15µM* | 12µM*
O=C(c1ccc[nH]1)N1O[C@@H]2C=C[C@H]1C2 | 0% | 14 | 4% | -7% | 2% | -11%
NC(=O)c1nsc(C(=O)N(c2ccc(F)cc2)C(C(=O)NCC2CCCO2)c2c[nH]c3ccccc23)c1N (stereo unspecified) | 169% | -60* | 20% | 3% | ? | ?
CC(=O)Nc1ccc(Sc2ccccc2C(=O)Nc2ccc(F)cc2)cn1 | -2% | 22 | 0% | -3% | ? | 18µM*
CCOC(=O)c1[nH]c2ccc(Br)cc2c1NC(=O)CCN1CCCC(C)(C)C1 | 2% | -11 | ? | -19% | ? | 26µM*
CC(=O)NCCNC(=O)C1Cc2c(-c3ccccc3)ccnc2O1 (stereo unspecified) | / | 9 | 47% | 27% | -18% | -7%
COc1ccc(/C=C/C(=O)N(C)C2CCCCC2)cc1Br | -2% | -68* | -7% | -6% | ? | ?
CCOC(=O)C(=CNc1ccc(C(F)(F)F)cc1Cl)C(=O)OCC | -3% | 9 | 16% | 8% | -6% | ?
C/C(=N\NC(=O)c1ccc(O)cc1)c1cccc(NC(=O)c2ccc(Cl)cc2)c1 | -29% | -97* | -9% | -36% | ? | 12µM*
Cc1cccc(-c2nc(CN3CCCC(C(=O)NC4CCCCC4)C3)c(C)o2)c1 (stereo unspecified) | 0% | -6 | ? | -19% | 21µM* | 21µM*
CN1CCC(CC(C(=O)N2CCCC2)(c2ccccc2)c2ccccc2)C1 (stereo unspecified) | 1% | -18 | -2% | -10% | 23µM* | ?
COc1cc(OC)cc(C(=O)Nc2ccc3nc4c(c(Nc5ccc(OC)c(OC)c5)c3c2)CCCC4)c1 | / | / | 13µM* | 16µM* | 4.1µM* | 23µM*
CCN1C(=O)N(c2ccc(C(C)=O)cc2)S(=O)(=O)c2ccccc21 | 0% | 1 | ? | -6% | -13% | ?
CC(C)(C)S(=O)(=O)N1Cc2ccc(CO)cc2[C@@H]1CCO | 4% | 9 | 1% | 8% | -5% | -3%
CCOC(=O)c1ccc(N2C(=O)c3n[nH]c(-c4ccco4)c3C2c2cccc(F)c2)cc1 (stereo unspecified) | / | / | ? | 16µM* | 18µM* | 21µM*
O=C(NCc1ccccc1Cl)c1cc2c(s1)-c1ccccc1SC2 | / | / | / | -10% | ? | ?
COc1cc(Br)cc(/C=N/NC(=O)Cc2ccc(C(F)(F)F)cc2[N+](=O)[O-])c1O | -12% | 76 | 10µM* | 16µM* | 1.8µM* | 2.6µM*
